The list is not random: actives were taken first. Their share in the collection is about 0.5%.
MLL CXXC-DNA inh – MLL CXXC-DNA interaction inhibition | MLL-CXXC / FITC-HOXA9 DNA fluorescence polarization | Potency, µM (top dose mostly 115 µM), for the others: at the top dose activity change, negative = inhibition, most hits filed as inhibitors | actives 0.037% (n = 290,000) | Q03164 | AID 2662; active = well fitted inhibition curve with a large enough effect in the polarisation, with a control signal flat, not every such curve was filed as active; inconclusive = small, poorly fitted or top-dose-only effect, or effect the other way, or a change in a side signal; inactive = no such curve, though single readings can be large or run the other way; the % refers to the polarisation; note: potency is the fitted concentration of half-maximal effect
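Fluorescence polarization: 7 uM MLL-CXXC (stock) preincubated 5 min with compounds, then 50 nM fluorescein-HOX-A9 DNA (stock) added; 30 min ambient. Buffer 50 mM Tris-HCl pH 7.5, 50 mM NaCl, 1 mM DTT, 0.05% BSA.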
TR SRC2 fluor cs – counter-screen for TRb-SRC2 inhibitors: fluorescence interference; Potency, µM (highest dose often 106 µM), inactives show at the highest dose fluorescence change, negative = quenching; TRb/SRC2 Texas Red total fluorescence interference; actives 0.29% (n = 280,000); active = well fitted curve in either direction with a large enough effect; inconclusive = small, poorly fitted or top-dose-only effect; note: potency is the fitted concentration of half-maximal effect; % is set by controls: 0 for no effect and ±100 for the full control effect
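Human TRβ ligand-binding domain (0.6 uM) and Texas Red SRC2 peptide (20 nM) in Tris buffer with 1 uM T3 and 5% DMSO were incubated with pinned compound for 5 hr at ambient temperature. Total fluorescence was computed as S + 2P (555/632 nm).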
TRb SRC2 PPI – inhibitors of human thyroid hormone receptor beta-SRC2 interaction | P10828 | Potency, µM (doses to about 106 µM), for the others: top-dose activity change, negative = inhibition, actives largely listed as inhibitors | AID 1469 | actives 0.065% (n = 280,000) | TRbeta-SRC2 peptide binding, fluorescence polarization; receptor liganded with 1 µM T3; active = well fitted inhibition curve with a large enough effect; inconclusive = small, poorly fitted or top-dose-only effect, or effect the other way;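 note: potency is the fitted concentration of half-maximal effect; plate controls were bound peptide for no effect and peptide without receptor for full effect; nearly all actives have a fitted effect of over 50% in size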
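Compounds were added to 0.6 uM TRb ligand-binding domain and 20 nM Texas Red-labeled SRC2 peptide in Tris buffer containing 1 uM T3, incubated 5 hr at ambient temperature, then read by fluorescence polarization.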
Menin-MLL FL inh – menin-MLL binding inhibition, fluorescein peptide | 290,000 tested, under 10 active | FP activity change, % at 61.4 µM | Fluorescence polarization, fluorescein-MLL peptide displacement from menin | AID 1766; active = well fitted curve in the direction sought with a large enough effect in the polarisation, not every such curve was filed as active; inconclusive = small, poorly fitted or top-dose-only effect, or effect the other way, or a change in a side signal; inactive = no such curve, though single readings can be large or run the other way; the % refers to the polarisation; note: % of control where 0% means no effect
GoLoco inh red – inhibitors of human Gai1-RGS12 GoLoco interaction (red fluorophore); P63096; actives 0.44% (n = 230,000); Potency, µM (titrated, usually from 61.6 µM), without a hit: top-dose activity, negative = inhibition, actives largely listed as inhibitors; AID 880; Gai1:RGS12 GoLoco peptide FP, rhodamine, 10 min; active = well fitted inhibition curve with a large enough effect, not every such curve was filed as active; inactive = no such curve, though single readings can be large or run the other way; note: potency is the fitted concentration of half-maximal effect; % is set by controls: 0 for no effect and ±100 for the full control effect; nearly all actives have a fitted effect of over 30% in size
Target sequence (P63096 whole entry, looked up): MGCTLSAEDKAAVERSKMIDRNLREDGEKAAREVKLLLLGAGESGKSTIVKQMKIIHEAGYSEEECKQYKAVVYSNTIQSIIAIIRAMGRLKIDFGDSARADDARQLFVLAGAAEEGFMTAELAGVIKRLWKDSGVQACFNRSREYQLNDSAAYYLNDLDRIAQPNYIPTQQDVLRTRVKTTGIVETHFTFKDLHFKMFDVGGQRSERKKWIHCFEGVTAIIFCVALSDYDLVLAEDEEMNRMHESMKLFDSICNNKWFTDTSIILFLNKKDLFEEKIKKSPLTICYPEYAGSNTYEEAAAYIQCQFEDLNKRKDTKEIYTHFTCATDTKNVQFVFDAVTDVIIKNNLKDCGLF
Menin-MLL TR inh – inhibitors of human menin-MLL interaction, mutant MLL peptide; Menin + Texas Red MLL mutant peptide, fluorescence polarization; Potency, µM (titrated, usually from 61.6 µM), without a hit: top-dose FP activity change, negative = inhibition, hits mostly inhibitors; actives 0.23% (n = 270,000); AID 1768; active = well fitted inhibition curve with a large enough effect in the polarisation, with a control signal flat, not every such curve was filed as active; inconclusive = small, poorly fitted or top-dose-only effect, or effect the other way, or a change in a side signal; inactive = no such curve, though single readings can be large or run the other way; the % refers to the polarisation; note: potency is the fitted concentration of half-maximal effect; % of control where 0% means no effect
The depositor's hits bear a star; ? = inconclusive; . = no result given; ! = not confirmed by another sample; [ ] = remark or other dose.

SMILES	MLL CXXC-DNA inh	TR SRC2 fluor cs	TRb SRC2 PPI	Menin-MLL FL inh	GoLoco inh red	Menin-MLL TR inh
O=C(NCC(c1cccnc1)N1CCN(Cc2ccccc2)CC1)C(=O)Nc1ccc(F)cc1 (stereo not drawn)	.	5%	-8%	.	.	.
CC(C)CC(CSc1ccc(Br)cc1)N1CCN(CCc2ccccc2)CCC1=O (stereo not drawn)	.	-1%	-1%	-1	.	-14%
COc1ccc(NC(=O)CSc2nc(N)c3cc4c(nc3n2)CCCC4)cc1	19%	1%	3%	9	13%	-3%
CCOc1ccc(NCc2cccn2-c2nnc(N3CCC(C(=O)NCCc4ccc(OC)c(OC)c4)CC3)s2)cc1	.	35µM*[quencher]	-8%	.	.	.
CC(=O)c1c(C)c([N+](=O)[O-])c(C(C)(C)C)c([N+](=O)[O-])c1C	.	-2%[201 µM]	10%[201 µM]	.	.	.
CN1[C@H](CC(=O)c2ccccc2)CCC[C@H]1C[C@@H](O)c1ccccc1	.	-1%	-11%	.	1%	.
O=C(N/N=C/c1ccc(-c2ccc(S(=O)(=O)Nc3ncccn3)cc2)o1)c1cc2ccccc2cc1O	?	16µM*[quencher]	?	6	25%	?
CCC(C)(C)C(=O)Nc1cc([N+](=O)[O-])ccc1F	19%	0.1µM*[quencher]	-22%[53 µM]	1	-9%	6%
CCOC(=O)c1ccccc1C	.	-4%[201 µM]	7%[201 µM]	.	.	.
Oc1nc(Nc2ccc(F)cc2)sc1/C=C1\C=Nc2ccccc21	24%	-10%	13%	25	45%	.
COc1cccc(Nc2nc(-c3cccc(N4C(=O)c5ccccc5C4=O)c3)cs2)c1	33%	0%	3%	2	2%	14µM*
CNCC[C@H](Oc1ccccc1OC)c1ccccc1	.	0%	-5%	?	10%	6%[24.8 µM]
C[N+]1(C2CCC3CCCC2C3O)CCCC1 (stereo not drawn)	24%	1%	2%	6	2.8µM*	3%
CCOCCOC(=O)c1ccc(NC(=O)/C=C/c2ccc(OC)c(OC)c2)cc1	.	0.89µM*[quencher]	-17%[53 µM]	.	.	.
O=C(Cn1cnc2sc(-c3ccccc3)cc2c1=O)NCc1ccco1	6%	-5%	6%	11	8%	25µM*
CCOC(=O)c1c(CSc2ccc(C)cc2)n(C)c2cc(Br)c(O)c(CN(C)C)c12	-1%	-3%	1%	3	-6%	?
CN=C(N)NCC1CCOC1 (stereo not drawn)	.	1%[201 µM]	2%[201 µM]	.	.	.
Cc1ccc2[nH]c(=O)c(CN(C(=O)c3cccc(Cl)c3)C(C)(C)C)cc2c1	.	32µM*[quencher]	-18%[53 µM]	.	.	.
Cc1cc(N2CCCC2)ccc1/C=C1/C(=O)N(C)C(=S)N1C	?	0%	4%	?	43%	22µM*
CCNC(=O)Cc1c(OC)ccc2cc(Br)ccc12	-12%	0%	2%	0	9%	-12%
O=S(=O)(Nc1ccc(-c2ccc(N3CCCC3)nn2)cc1)c1cccc(C(F)(F)F)c1	.	708µM*[quencher]	-8%	.	.	.
CCc1ccc(OC2=NS(=O)(=O)c3ccccc32)cc1	1%	-3%	3%	-2	12%	0%
CCN1/C(=C2\C(=O)N(c3ccccc3)N=C2C)C=Cc2cc(C)ccc21	6%	-3%	-3%	4	3.5µM*	-5%
CC(=O)N1CCc2cc(S(=O)(=O)C(C)CC(=O)Nc3ccc(Br)c(C)c3)ccc21 (stereo not drawn)	.	-1%	-5%	.	.	.
CCN(CC)S(=O)(=O)c1cccc(N=NC2=C(O)CCCC2=O)c1	12%	?	40µM*	6	3%	2%
SMILES	MLL CXXC-DNA inh	TR SRC2 fluor cs	TRb SRC2 PPI	Menin-MLL FL inh	GoLoco inh red	Menin-MLL TR inh
CC1=C(C(=O)N2CCOCC2)C(c2cccs2)NC(=O)N1 (stereo not drawn)	-2%	-1%	3%	2	0%	5%
Cc1ccc(N(C)C(=O)CC(C)S(=O)(=O)c2ccc3c(c2)NC(=O)CO3)cc1 (stereo not drawn)	-3%	13µM*[quencher]	-10%	.	.	.
CCOc1ccc(CNS(=O)(=O)c2cc3c(cc2C)NC(=O)CO3)cc1OC	.	-3%	4%	.	.	.
CCN1C(=O)/C(=C2\C=Cc3cc(C)ccc3N2CC)OC1=S	4%	1%	1%	2	24%	-15%
Cc1cccc(Nc2cc(Cl)nc(SCC(=O)O)n2)c1C	.	-1%[201 µM]	-4%[201 µM]	?	9%[14.2 µM]	2%
COc1ccc2ccc3c(c2c1)N=CC1(O3)N(C)c2ccccc2C1(C)C (stereo not drawn)	-1%	?	28µM*	1	-20%	5%
O=C(CN1CCOCC1)OCCCc1ccccc1	2%	1%	-7%	-3	-3%	?
CCn1ccc2cc(S(=O)(=O)N3CCC(C(=O)NCCc4ccc(C)cc4)CC3)ccc21	.	-2%	0%	.	.	.
COc1cccc(CNc2ccc3c(c2)nc(C)n3C)c1OC	2%	.	.	-1	.	-5%
CCCOc1ccccc1C(=O)Nc1nc2c(s1)CCCC2	.	9%	-11%	.	.	.
Cc1ccc(NC(=O)CN2C(=O)c3cccnc3Oc3ccc(Cl)cc32)cc1	.	18µM*[quencher]	-15%	.	.	.
CCOCCOCCOCCO	.	-5%[201 µM]	-6%[201 µM]	.	.	.
O=C(NCC(c1cccnc1)N1CCc2ccccc21)C(=O)Nc1ccccc1F (stereo not drawn)	.	0.32µM*[quencher]	-16%	.	.	.
O=S(=O)(O)c1ccc(N=Nc2cc(S(=O)(=O)O)c3ccccc3c2O)c2ccccc12	.	100µM*[fluorescent]	?	.	.	.
CC(O)c1n(C)c(Cl)c[n+]1C (stereo not drawn)	15%	0%	3%	-2	13µM*	-19%
O=S(=O)(Nc1cccc(-c2ccc(N3CCCCCC3)nn2)c1)c1ccc(C(F)(F)F)cc1	27%	.	.	1	.	32%
CCn1c(CSc2nnc3ccccn23)nc2cc(C(=O)O)ccc21	?	40µM*[fluorescent]	7.9µM*	?	4.5µM*	?
O=c1c(O)c(-c2ccc(O)cc2)oc2cc(O)cc(O)c12	.	-10%	7%	?	5%	?
O=S(=O)(c1ccc2nc(-c3ccco3)c(-c3ccco3)nc2c1)N1CCOCC1	-29%	6.3µM*[quencher]	-9%	5	0%	?
COc1ccc2cc(C(C)C(=O)O)ccc2c1 (stereo not drawn)	.	3%	2%	-2	28µM*!	-2%
COCCn1c(=O)c(-c2cccc(C#N)c2)nc2cnc(N3CCOCC3)nc21	.	.	.	?	20µM*	-16%
COC(=O)c1ccc(Cn2c(C)cc(C)[n+]2C)o1	2%	1%	-13%	0	18µM*	.
CC1(C)[C@@H]([C@@H](Br)C(Br)(Br)Br)[C@H]1C(=O)O[C@H](C#N)c1cccc(Oc2ccccc2)c1	.	2%[201 µM]	3%[201 µM]	.	.	.
